The supplement of paper PMC10849652
Of roughly 8,800 targets only a part is listed; those with a hit were picked by preference. About 0.5% of all pairs of compound and target were hits.

Compound: C=CC(=O)N1CCC[C@@H](n2nc(-c3ccc(Oc4ccccc4)cc3)c3c(N)ncnc32)C1 [ibrutinib]
Experiment: log2 fold change, soluble protein after heating vs DMSO (PISA); higher = thermal stabilisation; K562 lysate, 10 uM; active = over 0.2 and 3.5 SD of the protein, either way, in both replicates (recomputed)
Procedure, shortened: (§1)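 The values are log-two fold changes in thermal stability compared with solvent controls and come from duplicates. They were obtained by TMTpro 16plex LC-MS/MS, with channel sums equalised, on the supernatant after 21,000xg for 90 min. That supernatant came from crude K562 extract at 1 mg/mL protein treated with 10 μM compound for 30 min, heated for 3 min across 48°C-58°C, pooled and brought to 0.5% NP-40 at 4°C.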

Sequence of UniProt Q86Y07 (Q86Y07 whole entry, looked up): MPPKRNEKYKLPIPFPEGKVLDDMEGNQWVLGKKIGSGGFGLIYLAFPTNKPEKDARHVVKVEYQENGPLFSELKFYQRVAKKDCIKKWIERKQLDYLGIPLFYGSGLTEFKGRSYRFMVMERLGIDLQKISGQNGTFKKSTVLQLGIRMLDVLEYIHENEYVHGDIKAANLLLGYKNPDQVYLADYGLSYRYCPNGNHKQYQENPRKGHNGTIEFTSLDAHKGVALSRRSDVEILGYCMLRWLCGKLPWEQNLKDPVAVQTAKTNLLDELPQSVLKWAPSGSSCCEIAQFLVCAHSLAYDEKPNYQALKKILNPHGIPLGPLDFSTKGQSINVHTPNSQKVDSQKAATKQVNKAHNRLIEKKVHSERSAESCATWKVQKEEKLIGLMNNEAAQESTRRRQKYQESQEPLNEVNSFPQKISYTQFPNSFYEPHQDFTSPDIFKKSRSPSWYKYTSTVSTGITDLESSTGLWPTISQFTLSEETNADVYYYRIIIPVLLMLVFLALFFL
Sequence of UniProt P40818 (P40818 whole entry, looked up): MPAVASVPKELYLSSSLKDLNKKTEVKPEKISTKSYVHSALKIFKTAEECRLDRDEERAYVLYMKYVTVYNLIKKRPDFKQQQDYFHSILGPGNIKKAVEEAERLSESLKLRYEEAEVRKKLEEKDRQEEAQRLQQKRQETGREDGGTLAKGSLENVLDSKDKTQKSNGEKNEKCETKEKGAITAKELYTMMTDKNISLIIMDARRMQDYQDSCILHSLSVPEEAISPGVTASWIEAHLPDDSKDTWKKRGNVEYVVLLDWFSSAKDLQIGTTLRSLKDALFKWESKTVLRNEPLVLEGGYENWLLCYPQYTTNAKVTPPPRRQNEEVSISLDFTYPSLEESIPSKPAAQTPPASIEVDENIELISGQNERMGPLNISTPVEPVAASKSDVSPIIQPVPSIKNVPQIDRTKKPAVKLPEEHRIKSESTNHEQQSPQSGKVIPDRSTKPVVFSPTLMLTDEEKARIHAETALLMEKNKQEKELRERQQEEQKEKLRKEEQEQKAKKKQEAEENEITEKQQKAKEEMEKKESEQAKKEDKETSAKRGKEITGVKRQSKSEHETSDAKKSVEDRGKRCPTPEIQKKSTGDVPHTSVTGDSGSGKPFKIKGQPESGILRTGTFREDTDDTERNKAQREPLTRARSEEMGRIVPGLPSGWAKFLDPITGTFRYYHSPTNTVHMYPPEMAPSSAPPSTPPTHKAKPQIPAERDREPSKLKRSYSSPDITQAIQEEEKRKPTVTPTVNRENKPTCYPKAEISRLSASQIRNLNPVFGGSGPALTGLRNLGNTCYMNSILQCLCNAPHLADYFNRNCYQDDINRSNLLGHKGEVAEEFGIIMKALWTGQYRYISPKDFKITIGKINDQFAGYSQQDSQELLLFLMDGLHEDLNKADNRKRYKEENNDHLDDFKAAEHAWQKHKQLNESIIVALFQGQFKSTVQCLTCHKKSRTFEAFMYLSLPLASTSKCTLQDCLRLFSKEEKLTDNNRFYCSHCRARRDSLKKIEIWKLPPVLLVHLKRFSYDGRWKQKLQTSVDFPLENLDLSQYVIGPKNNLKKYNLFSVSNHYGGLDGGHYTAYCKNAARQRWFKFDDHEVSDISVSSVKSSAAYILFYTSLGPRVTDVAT
Sequence of UniProt Q9UNX4 (Q9UNX4 whole entry, looked up): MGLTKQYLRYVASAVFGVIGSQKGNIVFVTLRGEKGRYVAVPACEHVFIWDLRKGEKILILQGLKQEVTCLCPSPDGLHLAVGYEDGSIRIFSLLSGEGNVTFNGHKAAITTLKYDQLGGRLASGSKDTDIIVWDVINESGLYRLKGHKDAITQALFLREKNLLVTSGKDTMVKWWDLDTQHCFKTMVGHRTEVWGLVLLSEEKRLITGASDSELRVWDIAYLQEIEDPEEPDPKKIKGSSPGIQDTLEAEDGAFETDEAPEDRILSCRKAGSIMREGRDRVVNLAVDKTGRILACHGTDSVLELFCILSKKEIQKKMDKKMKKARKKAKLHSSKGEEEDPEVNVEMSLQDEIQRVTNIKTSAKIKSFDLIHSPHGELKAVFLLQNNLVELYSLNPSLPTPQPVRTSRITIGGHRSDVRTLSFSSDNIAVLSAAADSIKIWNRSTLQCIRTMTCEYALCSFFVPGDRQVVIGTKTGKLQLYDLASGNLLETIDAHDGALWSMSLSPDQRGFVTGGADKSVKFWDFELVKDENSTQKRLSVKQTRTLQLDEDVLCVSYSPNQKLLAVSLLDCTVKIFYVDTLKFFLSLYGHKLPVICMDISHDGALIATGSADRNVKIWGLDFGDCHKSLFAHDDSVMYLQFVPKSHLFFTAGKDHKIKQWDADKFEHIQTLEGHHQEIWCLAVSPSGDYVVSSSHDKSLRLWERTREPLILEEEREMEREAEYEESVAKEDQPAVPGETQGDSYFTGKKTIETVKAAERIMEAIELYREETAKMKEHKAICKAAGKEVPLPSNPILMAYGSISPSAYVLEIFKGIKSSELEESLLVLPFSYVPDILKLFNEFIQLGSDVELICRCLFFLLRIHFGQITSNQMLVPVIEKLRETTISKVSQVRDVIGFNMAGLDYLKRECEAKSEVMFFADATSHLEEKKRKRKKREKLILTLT
Sequence of UniProt Q86U90 (Q86U90 whole entry, looked up): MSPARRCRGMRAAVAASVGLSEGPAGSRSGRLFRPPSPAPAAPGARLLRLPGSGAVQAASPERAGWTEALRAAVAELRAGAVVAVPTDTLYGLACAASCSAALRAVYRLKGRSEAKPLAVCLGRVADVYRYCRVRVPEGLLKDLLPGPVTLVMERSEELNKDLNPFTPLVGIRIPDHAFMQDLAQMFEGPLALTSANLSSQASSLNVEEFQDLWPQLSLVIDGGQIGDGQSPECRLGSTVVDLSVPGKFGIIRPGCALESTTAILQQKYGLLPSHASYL
Sequence of UniProt Q8IX07 (Q8IX07 whole entry, looked up): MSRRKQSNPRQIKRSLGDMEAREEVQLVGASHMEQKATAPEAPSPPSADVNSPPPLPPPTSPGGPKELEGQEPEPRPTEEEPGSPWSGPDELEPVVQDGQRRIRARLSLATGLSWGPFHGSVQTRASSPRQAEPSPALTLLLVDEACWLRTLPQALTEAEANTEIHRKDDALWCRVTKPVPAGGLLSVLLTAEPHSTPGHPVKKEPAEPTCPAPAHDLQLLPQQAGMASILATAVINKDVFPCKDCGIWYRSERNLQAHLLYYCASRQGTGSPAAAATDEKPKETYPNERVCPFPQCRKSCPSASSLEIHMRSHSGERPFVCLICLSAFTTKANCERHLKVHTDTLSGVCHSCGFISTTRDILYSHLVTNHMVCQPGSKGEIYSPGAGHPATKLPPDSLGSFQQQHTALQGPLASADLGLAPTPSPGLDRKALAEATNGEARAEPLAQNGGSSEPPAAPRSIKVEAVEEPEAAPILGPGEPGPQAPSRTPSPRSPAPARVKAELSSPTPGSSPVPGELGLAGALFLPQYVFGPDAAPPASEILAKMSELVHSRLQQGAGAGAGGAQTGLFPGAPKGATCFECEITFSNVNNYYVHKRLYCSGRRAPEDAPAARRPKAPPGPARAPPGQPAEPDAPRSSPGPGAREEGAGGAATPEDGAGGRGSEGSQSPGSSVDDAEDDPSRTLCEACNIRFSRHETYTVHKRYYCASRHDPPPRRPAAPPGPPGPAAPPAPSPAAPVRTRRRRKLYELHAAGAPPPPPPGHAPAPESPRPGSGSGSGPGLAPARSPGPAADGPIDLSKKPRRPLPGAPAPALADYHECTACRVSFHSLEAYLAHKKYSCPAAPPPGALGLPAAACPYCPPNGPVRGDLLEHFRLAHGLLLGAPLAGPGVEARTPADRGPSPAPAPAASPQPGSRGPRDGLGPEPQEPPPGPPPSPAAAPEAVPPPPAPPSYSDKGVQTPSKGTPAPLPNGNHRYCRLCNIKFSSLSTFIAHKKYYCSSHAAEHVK
Sequence of UniProt P22695 (P22695 whole entry, looked up): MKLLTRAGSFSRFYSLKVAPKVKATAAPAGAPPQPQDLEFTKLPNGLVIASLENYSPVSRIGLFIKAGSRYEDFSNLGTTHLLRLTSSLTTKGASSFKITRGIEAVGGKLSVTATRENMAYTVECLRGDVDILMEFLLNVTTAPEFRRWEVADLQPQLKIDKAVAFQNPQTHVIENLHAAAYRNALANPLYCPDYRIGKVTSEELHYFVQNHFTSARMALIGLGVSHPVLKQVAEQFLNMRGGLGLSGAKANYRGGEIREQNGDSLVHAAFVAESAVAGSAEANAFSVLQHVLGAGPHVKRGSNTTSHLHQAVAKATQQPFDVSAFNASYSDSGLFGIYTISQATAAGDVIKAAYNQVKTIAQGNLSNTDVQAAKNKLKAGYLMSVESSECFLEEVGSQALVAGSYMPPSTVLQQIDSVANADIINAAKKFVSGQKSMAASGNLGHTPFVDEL
Sequence of UniProt A4D1P6 (A4D1P6 whole entry, looked up): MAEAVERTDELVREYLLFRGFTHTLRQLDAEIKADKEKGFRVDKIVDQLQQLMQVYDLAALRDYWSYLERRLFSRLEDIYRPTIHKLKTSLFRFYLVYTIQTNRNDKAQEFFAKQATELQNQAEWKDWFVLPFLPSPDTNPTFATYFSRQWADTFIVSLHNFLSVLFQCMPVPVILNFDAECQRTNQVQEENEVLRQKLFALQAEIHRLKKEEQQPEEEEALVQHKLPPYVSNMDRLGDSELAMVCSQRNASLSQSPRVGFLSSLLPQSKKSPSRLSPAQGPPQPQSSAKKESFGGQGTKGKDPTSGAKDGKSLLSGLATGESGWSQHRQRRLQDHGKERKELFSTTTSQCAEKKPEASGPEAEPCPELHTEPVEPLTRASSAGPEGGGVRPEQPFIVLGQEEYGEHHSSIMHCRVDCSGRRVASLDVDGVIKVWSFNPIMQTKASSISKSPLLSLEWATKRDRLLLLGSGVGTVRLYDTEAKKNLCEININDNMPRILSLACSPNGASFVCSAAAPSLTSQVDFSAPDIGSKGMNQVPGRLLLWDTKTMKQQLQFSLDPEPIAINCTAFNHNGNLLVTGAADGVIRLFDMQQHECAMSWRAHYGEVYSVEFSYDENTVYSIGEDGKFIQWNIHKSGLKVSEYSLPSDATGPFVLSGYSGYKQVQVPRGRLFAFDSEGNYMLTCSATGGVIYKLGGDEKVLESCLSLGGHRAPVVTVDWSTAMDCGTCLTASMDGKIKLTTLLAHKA

Target	log2 fold change
WDR3 (UniProt Q9UNX4)	0 (inactive)
USP8 (UniProt P40818)	0.048 (inactive)
ZFPM1 (UniProt Q8IX07)	0.004 (inactive)
VRK2 (UniProt Q86Y07)	0.049 (inactive)
WDR91 (UniProt A4D1P6)	0.05 (inactive)
WDR20 isoform 7 (UniProt Q8TBZ3)	0.003 (inactive)
YRDC (UniProt Q86U90)	0.01 (inactive)
UQCRC2 (UniProt P22695)	-0.022 (inactive)

Compound: CC(=O)c1cnc2ccc(-c3cc(Cl)c(O)c(Cl)c3)nc2c1N[C@H]1CC[C@H](CN(C)C)CC1
Experiment: as above
Procedure, shortened: as §1

Target	log2 fold change
USP9X (UniProt Q93008)	0.001 (inactive)
ZMYM1 (UniProt Q5SVZ6)	0.012 (inactive)
ZNF598 isoform 3 (UniProt Q86UK7)	-0.007 (inactive)
VAV1 (UniProt P15498)	0.054 (inactive)
WDR7 (UniProt Q9Y4E6)	0.04 (inactive)
VPS11 (UniProt Q9H270)	0.025 (inactive)
ZNF318 (UniProt Q5VUA4)	-0.043 (inactive)
VAC14 (UniProt Q08AM6)	-0.025 (inactive)
VPS41 (UniProt P49754)	0.007 (inactive)
ZNHIT6 (UniProt Q9NWK9)	-0.097 (inactive)
ZZEF1 (UniProt O43149)	-0.009 (inactive)
VPS16 (UniProt Q9H269)	0.017 (inactive)
ZHX1 (UniProt Q9UKY1)	0.015 (inactive)
ZC3H13 (UniProt Q5T200)	0.009 (inactive)
VRK1 (UniProt Q99986)	0.035 (inactive)
VPS54 (UniProt Q9P1Q0)	-0.059 (inactive)

Target	log2 fold change
WDR45 isoform 2 (UniProt Q9Y484)	0.014 (inactive)
XAB2 (UniProt Q9HCS7)	-0.048 (inactive)
YTHDF3 (UniProt Q7Z739)	0.066 (inactive)
XPO6 (UniProt Q96QU8)	0.018 (inactive)
WRB (UniProt O00258)	-0.043 (inactive)
XPOT (UniProt O43592)	0.009 (inactive)
VPS18 (UniProt Q9P253)	-0.026 (inactive)
WDR3 (UniProt Q9UNX4)	0.014 (inactive)
USP8 (UniProt P40818)	-0.009 (inactive)
ZFPM1 (UniProt Q8IX07)	-0.034 (inactive)
VRK2 (UniProt Q86Y07)	0.106 (inactive)
WDR91 (UniProt A4D1P6)	0.011 (inactive)
WDR20 isoform 7 (UniProt Q8TBZ3)	-0.001 (inactive)
YRDC (UniProt Q86U90)	-0.002 (inactive)
UQCRC2 (UniProt P22695)	0.001 (inactive)
